Screening data deposited in PubChem by National Center for Advancing Translational Sciences (NCATS).
LmPK inh: LmPK (Leishmania mexicana) enzyme inhibition. Q27686. Potency, µM (top dose mostly 57.5 µM), without a hit: at the top dose activity change, negative = inhibition, hits mostly inhibitors. purified LmPK, Kinase-Glo ATP luminescence, 1 h. 0.37% of 290,000 active; further: potency means the concentration at half of the fitted maximal effect; on the % scale 0 is the no-effect control and ±100 the full control effect
Target sequence (Q27686 whole entry, looked up): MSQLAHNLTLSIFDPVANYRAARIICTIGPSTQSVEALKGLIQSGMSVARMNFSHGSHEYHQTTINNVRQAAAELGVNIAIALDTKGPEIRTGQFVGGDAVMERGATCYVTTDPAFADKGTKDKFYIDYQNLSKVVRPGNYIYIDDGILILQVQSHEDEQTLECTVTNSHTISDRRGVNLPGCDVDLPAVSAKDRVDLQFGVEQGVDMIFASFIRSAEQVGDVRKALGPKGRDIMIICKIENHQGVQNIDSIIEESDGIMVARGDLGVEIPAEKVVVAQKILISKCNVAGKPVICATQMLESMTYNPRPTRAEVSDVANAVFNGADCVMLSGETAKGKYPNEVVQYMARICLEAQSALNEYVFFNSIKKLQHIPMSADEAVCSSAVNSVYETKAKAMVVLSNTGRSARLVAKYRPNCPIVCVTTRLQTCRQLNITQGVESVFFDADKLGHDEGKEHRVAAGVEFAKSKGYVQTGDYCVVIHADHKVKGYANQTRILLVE
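In 50 mM imidazole pH 7.2 with 7 mM MgCl2, LmPK (0.1 nM) turned over PEP (0.5 mM) and ADP (0.1 mM) for 1 h at room temperature. Luciferase read-out of ATP.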
CHX counter: counter-screen for Shiga toxin inhibitors: cycloheximide protein synthesis inhibition; AID 2314; 12% of 300,000 active; cell reporter, cycloheximide protein synthesis inhibition counterscreen; max response, %; in the data active means max response mostly above about 13%, no sharp cut-off; inactive means mostly below about 14%; further: read at 38.3 µM for the half of the compounds with a filed dose; 0% is about no effect
Giardia FBPA inh: blocks Giardia fructose-bisphosphate aldolase activity | A8B2U2 | purified Giardia FBPA | Potency, µM (top dose mostly 59.6 µM), without a hit: top-dose activity, negative = inhibition, usual class: inhibitors | 0.71% of 290,000 active; further: potency means the concentration at half of the fitted maximal effect; on the % scale 0 is the no-effect control and ±100 the full control effect; nearly all actives have a fitted effect of over 55% in size
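40 nM FBPA preincubated 10 min at RT with compound (up to 57.5 uM final), then substrate plus GAPDH/TPI/NAD/arsenate coupling and diaphorase/resazurin added. Fluorescence read after 20 min at RT, 525/598 nm.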
Shiga inhibitor: inhibitors of Shiga toxin in Vero cells. Vero cells, Shiga toxin protein synthesis inhibition reporter. inhibition, % at 38.7 µM. 9.2% of 290,000 active; in the data active means inhibition mostly above about 28%, no sharp cut-off; inactive means mostly below about 43%; further: 0% is about no effect
NS1 function inh: inhibitors of influenza NS1 protein function | 0.4% of 270,000 active | AID 2326 | Potency, µM (series often up to 46.1 µM), without a hit: at the highest dose activity, positive = more growth; calls by dose curve; further: potency means the concentration at half of the fitted maximal effect; actives are rising curves; nearly all actives have a fitted effect of over 50% in size
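Compounds were scored for reversing the slow growth caused by influenza A NS1 in S. cerevisiae, measured by optical density at 600 nm. Assay medium contained 2% galactose at pH 6.0; NS1-free yeast of the same strain were the positive control.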
The depositor's hits bear a star; [ ] = remark or other dose. Most compounds without a hit are left out; they make up all but 14% or so of the library. Unless noted, the call rests on the fitted dose curve; in most records, active means well fitted curve in the direction sought with a large enough effect; inconclusive means small, poorly fitted or top-dose-only effect, or another doubt; inactive means no such curve, though single readings can be large; an effect the other way counts as inactive or inconclusive.

Screening O=C(O)CC[C@]1(C(=O)O)CCC(=O)c2ccccc21 returned NS1 function inh 0.0%.
COc1cc2c(cc1NC(=O)COC(=O)CNC(=O)c1ccccc1)oc1ccccc12 was read as LmPK inh -2.4%, CHX counter 31.5*, Giardia FBPA inh -1.2%, Shiga inhibitor 48.8* and NS1 function inh -37.7%.
Nc1ccc(C(=O)NC23CC4CC(CC(C4)C2)C3)cc1 was read as LmPK inh -4.1%, CHX counter -2.3, Giardia FBPA inh 28.5%, Shiga inhibitor -9.0 and NS1 function inh -17.0%.
`CC(NC(=O)/C=C/c1ccccc1[N+](=O)[O-])C1CC2CCC1C2` (stereo unspecified) gave LmPK inh -4.4%, CHX counter -6.1, Giardia FBPA inh 2.0%, Shiga inhibitor -3.0 and NS1 function inh -6.0%.
For O=C(Nc1ccc2c(c1)OCO2)C1(S(=O)(=O)c2ccc(Cl)cc2)CC1 the results were LmPK inh 1.2%, CHX counter 18.2, Giardia FBPA inh 0.3%, Shiga inhibitor 35.7 and NS1 function inh -6.2%.
Screening O=C(CSc1cn[nH]n1)Nc1nc2ccccc2s1 returned LmPK inh -1.0%, CHX counter 26.9*, Giardia FBPA inh 7.7%, Shiga inhibitor 53.4* and NS1 function inh 8.3%.
`Cc1ccc(C(=O)N/N=C/c2ccc(-c3ccc(Br)cc3[N+](=O)[O-])o2)o1` gave LmPK inh -5.6%, CHX counter 17.8*, Shiga inhibitor 24.7 and NS1 function inh 4.4%.
For CCOC(=O)c1ccccc1NC(=O)Cn1cnc2c(oc3ccccc32)c1=O the results were LmPK inh 2.6%, CHX counter 30.1*, Giardia FBPA inh 0.9%, Shiga inhibitor 56.1* and NS1 function inh -0.7%.
`CCOC(=O)C1(Cc2cccc(OC)c2)CCN(Cc2ccccc2)CC1` gave LmPK inh 0.6%, CHX counter 0.8, Giardia FBPA inh -10.9%, Shiga inhibitor -8.5 and NS1 function inh 14.0%.
Cc1ccc(C2=Nc3ccc(Br)cc3C(c3ccncc3)=NN2)cc1 was read as LmPK inh 5.9%, CHX counter 28.4*, Giardia FBPA inh -4.2%, Shiga inhibitor 69.8 and NS1 function inh 6.3%.
For CO[C@@H]1COC(=O)C/C=C\[C@H](C)[C@H](OC)COC(=O)[C@H]2CCCN2C(=O)C/C=C\[C@H]1C the results were Giardia FBPA inh 0.3%[12.9 µM].
Screening Cc1oc(C(C)(C)C)cc1C(=O)Nc1ccc2c(c1)OCO2 returned LmPK inh -3.1%, CHX counter 32.2*, Giardia FBPA inh 0.7%, Shiga inhibitor 78.8* and NS1 function inh -36.4%.
Screening CC(=O)c1cccc(CN2CCc3ccc(NC(=O)C4CCCO4)cc3C2)c1 (stereo unspecified) returned LmPK inh 1.4%, CHX counter -2.1, Giardia FBPA inh -4.5%, Shiga inhibitor -1.7 and NS1 function inh -3.1%.
O=C(NNC1OC(CO)C(O)C(O)C1O)c1cccc(Br)c1 (stereo unspecified) was read as LmPK inh -1.2%, CHX counter 5.2, Giardia FBPA inh -4.2% and Shiga inhibitor -2.0.
Screening Cc1ccccc1-c1nc(CS(=O)(=O)CC(=O)NCc2ccc(F)cc2)c(C)o1 returned LmPK inh 7.0%, CHX counter -0.4, Giardia FBPA inh 15.9%, Shiga inhibitor 1.7 and NS1 function inh -11.2%.
Cc1ccc(NC(=S)NCC2CCCO2)cc1 (stereo unspecified) was read as LmPK inh 3.3%, CHX counter 26.0, Giardia FBPA inh -0.4%, Shiga inhibitor 43.0 and NS1 function inh 2.2%.
Screening C/C(=N/NC(=O)C1CCCC1)c1ccc(NC(=O)C(F)(F)F)cc1 returned LmPK inh 0.1%, CHX counter 19.2*, Shiga inhibitor 32.3 and NS1 function inh 8.0%.
`CC(=O)N1CCC2(CC1)CCN(c1ccccn1)CC2` gave Giardia FBPA inh -3.7%.
`O=C(c1cccc(N2CCCC2=O)c1)N1CCN(c2cccc(Cl)c2)CC1` gave LmPK inh 0.1%, CHX counter 0.3, Shiga inhibitor -6.9 and NS1 function inh -33.0%.
`Cc1cc(Nc2ccc(Cl)cc2)nc(N)n1` gave LmPK inh -3.3%, CHX counter 68.3*, Giardia FBPA inh -22.9%, Shiga inhibitor 63.1* and NS1 function inh 7.1%.
`CC(=O)c1c(C)[nH]c(C(=O)Nc2ccc(F)c(F)c2F)c1C` gave LmPK inh -1.2%, CHX counter 6.1, Giardia FBPA inh 3.8%, Shiga inhibitor 71.3* and NS1 function inh -7.2%.
`Cc1ccc(CSc2nc3ncccc3[nH]2)cc1` gave LmPK inh inconclusive, CHX counter 19.6*, Giardia FBPA inh -3.5%, Shiga inhibitor 63.7* and NS1 function inh -39.8%.
Screening CC(C)Oc1ccc(NC(=O)c2ccncc2)cc1 returned LmPK inh -7.9%, CHX counter 18.7*, Giardia FBPA inh -1.0%, Shiga inhibitor 63.4* and NS1 function inh 3.6%.
`O=C(Nc1ccc2c(c1)OCCO2)c1cc2ccccc2o1` gave LmPK inh -8.1%, CHX counter 23.7*, Giardia FBPA inh inconclusive and Shiga inhibitor 87.6*.
Screening COc1ccc(Br)cc1S(=O)(=O)n1nc(C)cc1C returned LmPK inh 5.1%, CHX counter -1.4, Giardia FBPA inh -4.2%, Shiga inhibitor -10.7 and NS1 function inh 5.5%.
Screening CC(=O)Nc1ccc(CN2CCCCCCC2)cc1 returned LmPK inh 0.2%, CHX counter 8.5, Giardia FBPA inh 26.8%, Shiga inhibitor 23.5 and NS1 function inh inconclusive.
COc1ccc2nc(NC(=O)/C=C/c3ccc4c(c3)OCO4)sc2c1 was read as LmPK inh -1.1%, CHX counter 4.2, Giardia FBPA inh 6.7%, Shiga inhibitor 17.9 and NS1 function inh 4.3%.
`CCCc1nnc(SCC(=O)NC2CCCC2)n1CCOC` gave LmPK inh 2.1%, CHX counter -4.6, Giardia FBPA inh 5.4%, Shiga inhibitor 22.0 and NS1 function inh -5.1%.
Screening O=c1oc2ccccc2cc1-c1ccc(O)cc1O returned LmPK inh 3.7%, CHX counter 2.2, Giardia FBPA inh -3.1%, Shiga inhibitor 15.0 and NS1 function inh 0.9%.
For COc1ccc(C(=O)c2ccc(N(C)C)cc2)c(OC)c1 the results were LmPK inh -0.5%, CHX counter 13.6, Giardia FBPA inh -3.0%, Shiga inhibitor 57.0 and NS1 function inh -10.3%.
Screening Cc1ccccc1S(=O)(=O)/N=C(/c1ccccc1)N1CCOCC1 returned LmPK inh -0.1%, CHX counter -2.3, Giardia FBPA inh 4.5%, Shiga inhibitor -3.4 and NS1 function inh -1.7%.
Screening CCOc1ccccc1N1CCN(C(=O)c2ccccc2SCC(=O)N2CCCC2)CC1 returned LmPK inh -0.4%, CHX counter 15.2*, Shiga inhibitor 27.5* and NS1 function inh 3.9%.
For O=C(NCCCCCCNC(=O)c1cccs1)c1cccs1 the results were LmPK inh -2.5%, CHX counter -2.6, Giardia FBPA inh -3.1%, Shiga inhibitor -7.0 and NS1 function inh 6.9%.
